The record followed here is PubChem BioAssay (NCATS).

SMILES strings stand for the structures. Results filed as inconclusive are left out. Unmarked numbers belong to inactive results. Activity calls are given as the source filed them. Calls follow the shape of the dose curve; as a rule, active = well fitted activation curve with a large enough effect; inconclusive = small, poorly fitted or top-dose-only effect; inactive = no such curve, though single readings can be large or run the other way.
Potency is read from the fitted curve at half-maximal effect.

In this assay the target is Cellular tumor antigen p53 (Homo sapiens) (UniProt P04637). The assay can be described thus: Primary qHTS for small molecule compounds that upregulate eGFP-tagged delta133p53alpha (in N-terminal) cells. (AID 2060322). Also: nearly all actives have a fitted effect of over 75% in size.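 As to activation: cells pre-induced with doxycycline then dosed without doxycycline; series mostly up to about 56 µM; 0% = DMSO vehicle and 100% = reference activator.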 The following applies: NCI-H358 eGFP-delta133p53alpha fluorescence, 24 h; activation: active compounds read high. An outline of the steps: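 NCI-H358 cells pre-induced 24 h with 10 ng/ml doxycycline for eGFP-delta133p53alpha, plated dox-free and exposed 24 h at 37C to titrated compounds. Fixed, Hoechst-stained; gated GFP peak intensity by laser scanning cytometry, normalized to DMSO (0%) and 57.5 uM 5-azacytidine (100%).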
Chain of Cellular tumor antigen p53 (Homo sapiens) (P04637 whole entry, looked up): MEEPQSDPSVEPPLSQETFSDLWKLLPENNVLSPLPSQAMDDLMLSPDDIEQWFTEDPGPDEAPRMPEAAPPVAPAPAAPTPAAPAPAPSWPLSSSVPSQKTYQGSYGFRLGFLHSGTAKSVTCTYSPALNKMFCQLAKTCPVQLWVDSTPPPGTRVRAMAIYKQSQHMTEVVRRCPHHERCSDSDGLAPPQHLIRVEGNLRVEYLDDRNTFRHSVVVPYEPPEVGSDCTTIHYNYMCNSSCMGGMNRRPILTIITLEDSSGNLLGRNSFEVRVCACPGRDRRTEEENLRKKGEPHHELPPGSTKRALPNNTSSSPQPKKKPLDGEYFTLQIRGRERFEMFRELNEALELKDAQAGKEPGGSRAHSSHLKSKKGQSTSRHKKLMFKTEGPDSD
For `NCCNc1cccc2ccccc12`, the activation was 24.3%.
As for `CCCCCCCCCCC(CO)CCCCCCCC` (stereo not given), the activation is 16.4%.
The same measure, in the same setting: under `OCc1ccc(Cl)cc1Cl` stands -7.53%; under `CC(=Cc1ccccc1)C=C1SC(=S)N(CC(=O)O)C1=O`, -1.94%; under `COc1ccc2nc(NC(=O)Nc3ccccc3)sc2c1`, -19.8%.
On to `O=C1c2c(O)cccc2Cc2cccc(O)c21`, for which the activation was -24.3%.
The same measure, in the same setting: under `COc1ccc(-c2cc(C(F)F)nn2-c2ccc(S(N)(=O)=O)cc2)cc1F` stands -21.8%; under `COc1cc(S(N)(=O)=O)cc(C(=O)O)c1OC`, -2.82%; under `CCOc1ccc(NC(=O)CC(C)O)cc1` (stereo not given), -0.837%.
For the compound `O=C1CN(/N=C/c2ccc([N+](=O)[O-])o2)C(=O)N1`, the activation was -7.53%.
Regarding `Nc1nc2ccc(Cl)cc2c2nc(-c3ccco3)nn12`, the Potency is 1.69 µM (active).
As to `Cn1cc(C(F)(F)F)nc1-c1ccc(OCC(O)CNCCOc2ccc(O)c(C(N)=O)c2)cc1` (stereo not given), the activation is -30.5%.
Same read-out and setting: the result for `CN1C(=O)CC(c2ccccc2)C1=O` (stereo not given) reads 10.7%; that for `O=C(CO)[C@@H](O)[C@H](O)[C@@H](O)CO`, -15.9%.
On the same count and under the same terms, under `CON=C(C(=O)N[C@@H]1C(=O)N2C(C(=O)O)=C(Cn3ccc(=N)n3CCO)CS[C@H]12)c1csc(N)n1` stands 23.9%.
On to `NS(=O)(=O)c1cc2c(cc1Cl)NC(CC1CCCC1)NS2(=O)=O` (stereo not given), for which the activation was 11.9%.
`COc1ccccc1N1CCN(CC(O)COc2cc(OC)c(OC)c(OC)c2)CC1` (stereo not given): the activation was -6.21%.
On to `Cc1cc(C(=O)N2Cc3cnn(C)c3Nc3ccccc32)ccc1CNC(=O)N1CCC[C@H]1C(=S)N1CCCN(C)CC1`, for which the activation is -0.893%.
The same measure, in the same setting: the result for `O=C(CN1C(=O)C2(CCCC2)NCC1c1cc(F)cc(F)c1)Nc1ccc2c(c1)CC1(C2)C(=O)Nc2ncccc21` (stereo not given) reads 0.477%; that for `C[C@]1(Cn2ccnn2)[C@H](C(=O)O)N2C(=O)C[C@H]2S1(=O)=O`, -22.6%; that for `Nc1ccc(S(=O)(=O)Nc2ccccc2)cc1`, -15.9%.
Still for that read-out and setting: under `CC(=O)Nc1cccc(O)c1` stands -4.18%; under `CC(C)(C)NCC(O)COc1cccc2c1C[C@H](O)[C@H](O)C2` (stereo not given in full), 0%.
Still for that read-out and setting: under `C/C=C(/C(=C/C)c1ccc(O)cc1)c1ccc(O)cc1` stands 15.1%; under `Cc1cc(-c2ccccc2)nnc1NCCN1CCOCC1`, 16.4%.
For the compound `COC(=O)c1nc(Cl)c(Cl)nc1N`, the Potency was 27.6 µM (active).
Turning to `O=C(c1ccc(F)c(F)c1Nc1ccc(I)cc1F)N1CC(O)([C@H]2CCCCN2)C1`, the activation is 17.1%.
The same measure, in the same setting: under `C[C@@H](O)[C@H]1C(=O)N2C(C(=O)O)=C(S[C@@H]3CN[C@H](C(=O)N(C)C)C3)[C@H](C)[C@H]12` stands 7.34%; under `OCc1cccnc1`, -5.02%; under `CC(C)C(=O)OCc1cccc(OC(=O)[C@@H]2N3C(=O)[C@@H](NC(=O)Cc4ccccc4)[C@H]3SC2(C)C)c1`, -5.86%.
Take `N#C/C(=C1\SCC(c2ccccc2Cl)S1)n1ccnc1` (stereo not given): the activation is 5.08%.
Still for that read-out and setting: under `CCc1cc(C(C)=NOCc2ccc(C3CCCCC3)c(C(F)(F)F)c2)ccc1CN1CC(C(=O)O)C1` stands 10.9%; under `O=C(O)C1=CO[C@@H](O[C@@H]2O[C@H](CO)[C@H](O)[C@H](O)[C@H]2O)[C@@H]2C(CO)=CC[C@H]12`, 30.5%.
The same measure, in the same setting: under `Nc1ccc(S(=O)(=O)Nc2ncccn2)cc1` stands -6.74%.
Take `O=C(O)/C=C\C(=O)O`: the activation was -25.4%.
As for `C[C@@H](O[C@H]1OCCN(Cc2n[nH]c(=O)[nH]2)[C@H]1c1ccc(F)cc1)c1cc(C(F)(F)F)cc(C(F)(F)F)c1`, the activation was 7.53%.
Take `C[C@@H]1CCN(C(=O)[C@H](CCCN=C(N)N)NS(=O)(=O)c2cccc3c2NC[C@H](C)C3)[C@@H](C(=O)O)C1`: the activation is 2.82%.
Still for that read-out and setting: under `CN(C)CCN1CCN(c2cccc(Cl)c2)C1=O` stands -13%; under `CC(C)NC[C@@H](O)COc1ccc(CC(N)=O)cc1`, -20.9%.
Take `Cc1onc(-c2ccccc2)c1C(=O)N[C@@H]1C(=O)N2[C@@H](C(=O)O)C(C)(C)S[C@@H]12`: the activation is -7.66%.
